PubChem BioAssay (EPA / NIEHS)
Activity calls are given as the source filed them. The calls were made as follows: active = hit-call score of the fitted dose curve at least 0.9, where 1 is the maximum; inactive = score below 0.9.

What follows are compounds tested against Transcriptional activator Myb (Homo sapiens) (UniProt P10242) (assay: ATG_Myb_CIS: Attagene CIS-FACTORIAL HepG2 Assay for human Myeloblastosis (Myb) Proto-Oncogene Transcription Factor (AID 2282986)). Conditions: HepG2 Attagene CIS-FACTORIAL Myb reporter transcription; actives raise or lower the signal.
Outline: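 In this HepG2 transient-transfection format, cis-regulated reporter mRNA is quantified 24 h post-dosing by RT-PCR with capillary electrophoresis, fitted bidirectionally to DMSO baseline.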

Sequence of Transcriptional activator Myb (Homo sapiens) (P10242 whole entry, looked up): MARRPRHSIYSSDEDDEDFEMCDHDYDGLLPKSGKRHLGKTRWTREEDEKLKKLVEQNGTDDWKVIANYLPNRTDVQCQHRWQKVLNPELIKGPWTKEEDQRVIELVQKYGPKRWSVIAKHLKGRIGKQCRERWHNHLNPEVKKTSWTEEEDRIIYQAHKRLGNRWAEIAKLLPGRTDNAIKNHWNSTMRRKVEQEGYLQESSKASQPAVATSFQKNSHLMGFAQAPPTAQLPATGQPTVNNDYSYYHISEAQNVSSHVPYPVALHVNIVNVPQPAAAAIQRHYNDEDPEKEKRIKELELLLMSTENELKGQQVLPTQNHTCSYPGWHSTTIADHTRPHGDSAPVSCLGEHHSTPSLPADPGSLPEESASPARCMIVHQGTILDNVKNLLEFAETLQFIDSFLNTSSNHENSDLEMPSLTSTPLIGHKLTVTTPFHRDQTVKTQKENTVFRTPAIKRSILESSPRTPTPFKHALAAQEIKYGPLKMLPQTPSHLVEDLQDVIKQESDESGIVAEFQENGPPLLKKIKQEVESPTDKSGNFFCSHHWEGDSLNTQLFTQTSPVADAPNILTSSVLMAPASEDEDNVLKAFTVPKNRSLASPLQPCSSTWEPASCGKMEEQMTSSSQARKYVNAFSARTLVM

outcome, inactive:
O=C(O)C(c1ccc(Cl)cc1)c1ccc(Cl)cc1
CN1C(=O)N(C)C(O)C1O (centres undefined)
S=C(NC1CCCCC1)NC1CCCCC1
Cc1oncc1C(=O)Nc1ccc(C(F)(F)F)cc1
OCCc1ccncc1
CCOc1ccc(N)c([N+](=O)[O-])c1
CC(=O)OCc1ccco1
CCC(C)C=O (centres undefined)
CCOCC(=O)O

These compounds were tested against Nuclear respiratory factor 1 (Homo sapiens) (UniProt Q16656) (assay: ATG_NRF1_CIS: Attagene CIS-FACTORIAL HepG2 Assay for human Nuclear Respiratory Factor 1 (NRF1) Orphan Gene (AID 2282987)). Conditions: HepG2 NRF1 cis-element reporter, Attagene multiplex; actives raise or lower the signal.
Outline: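 Using DMSO as baseline, gain- or loss-of-signal was fitted for reporter mRNA levels in HepG2 cells transiently transfected with cis-regulated reporter units. Samples were taken 24 h after dosing and read by RT-PCR with capillary electrophoresis.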

Sequence of Nuclear respiratory factor 1 (Homo sapiens) (Q16656 whole entry, looked up): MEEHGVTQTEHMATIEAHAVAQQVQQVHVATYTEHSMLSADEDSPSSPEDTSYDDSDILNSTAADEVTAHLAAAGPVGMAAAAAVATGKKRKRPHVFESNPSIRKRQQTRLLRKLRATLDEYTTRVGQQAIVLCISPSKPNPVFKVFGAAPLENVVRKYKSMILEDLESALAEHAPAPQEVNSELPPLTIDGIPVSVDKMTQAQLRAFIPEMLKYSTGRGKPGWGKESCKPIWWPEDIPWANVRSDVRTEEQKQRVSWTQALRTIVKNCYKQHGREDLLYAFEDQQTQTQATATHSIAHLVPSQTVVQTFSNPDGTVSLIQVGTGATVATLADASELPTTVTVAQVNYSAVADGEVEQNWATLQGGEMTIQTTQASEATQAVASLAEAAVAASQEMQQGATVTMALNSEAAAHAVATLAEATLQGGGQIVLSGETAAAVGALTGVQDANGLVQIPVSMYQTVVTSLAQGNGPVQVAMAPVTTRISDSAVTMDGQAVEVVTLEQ

outcome, inactive:
COCC(C)N (centres undefined)
COc1cc(C)ccc1C(C)C
Cc1cc(C)c(C)c(C)c1
C=CC(=O)OCCOC(=O)C=C
CCCc1ccc(OC)cc1
C=C[Si](OC(C)=O)(OC(C)=O)OC(C)=O
O=C(O)c1cc2ccccc2nc1C(=O)O
CC(C)(C)c1ccc(OC(=O)c2ccccc2O)cc1
Cc1ccc(N/N=c2\c(=O)cc/c(=N/Nc3ccc(S(=O)(=O)O)cc3)c2=O)c(C)c1
O=S(=O)(O)CC(O)CCl (centres undefined)
O=c1c2ccccc2nnn1CCl
Cc1ccc(OC(=O)CC(C)C)cc1
CCCOCCOCCOCCO
O=C1C(N(CO)C(=O)NCO)N(CO)C(=O)N1CO (centres undefined)
Cn1c(=O)[nH]c2ncn(C)c2c1=O
CCCCCCCCc1ccc(Nc2ccc(CCCCCCCC)cc2)cc1
CC/C=C\CCOC(=O)CCCCC
O=c1n(CCO)c(=O)n(CCO)c(=O)n1CCO
CO[Si](OC)(OC)c1ccccc1
O=S1(=O)OC(c2ccc(O)cc2)(c2ccc(O)cc2)c2ccccc21
